Measured values as given in the supplement of paper PMC4466140.

B1: unnamed (peptide)
chain: RRRDFGAPANKRPRR

biological target: CaNbp2; test: SPOT peptide array binding signal intensity (averaged, normalized) (arbitrary units (background-subtracted, floor 0; scale differs between SH3 domains)); higher = stronger binding of the SH3 domain to the peptide
Description: (§1)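 GST-tagged SH3 domains from S. cerevisiae (Sc), A. gossypii (Ag), C. albicans (Ca) and S. pombe (Sp) were incubated at 10 ug/ml overnight at 4 C on cellulose SPOT membranes carrying 292 synthetic 15-mer peptides mined from the S. cerevisiae proteome (cysteines replaced by serines). Binding was detected with anti-GST antibody, HRP secondary and chemiluminescence, quantified with Genespotter, and reported as normalized spot intensities averaged over biological replicates.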

Binder	SPOT peptide array binding signal intensity
B1	138

biological target: CaRvs167; test: as above
Description: as §1

Binder	SPOT peptide array binding signal intensity
B1	16

biological target: CaRvs167-3; test: as above
Description: as §1

Binder	SPOT peptide array binding signal intensity
B1	4.5

biological target: CaSho1; test: as above
Description: as §1

Binder	SPOT peptide array binding signal intensity
B1	116

biological target: CaSla1-D1-D2; test: as above
Description: as §1

Binder	SPOT peptide array binding signal intensity
B1	66

biological target: CaSla1-D3; test: as above
Description: as §1

Binder	SPOT peptide array binding signal intensity
B1	4.75

biological target: ScAbp1; test: as above
Description: as §1

Binder	SPOT peptide array binding signal intensity
B1	79

biological target: ScBbc1; test: as above
Description: as §1

Binder	SPOT peptide array binding signal intensity
B1	65

biological target: ScBem1-D1; test: as above
Description: as §1

Binder	SPOT peptide array binding signal intensity
B1	94

biological target: ScBzz1-D1; test: as above
Description: as §1

Binder	SPOT peptide array binding signal intensity
B1	32

biological target: ScBzz1-D2; test: as above
Description: as §1

Binder	SPOT peptide array binding signal intensity
B1	29

biological target: ScCyk3; test: as above
Description: as §1

Binder	SPOT peptide array binding signal intensity
B1	100

biological target: ScFus1; test: as above
Description: as §1

Binder	SPOT peptide array binding signal intensity
B1	163

biological target: ScHof1; test: as above
Description: as §1

Binder	SPOT peptide array binding signal intensity
B1	2

biological target: ScHse1; test: as above
Description: as §1

Binder	SPOT peptide array binding signal intensity
B1	584

biological target: ScLsb1; test: as above
Description: as §1

Binder	SPOT peptide array binding signal intensity
B1	4.5

biological target: ScLsb2; test: as above
Description: as §1

Binder	SPOT peptide array binding signal intensity
B1	1.5

biological target: ScLsb3; test: as above
Description: as §1

Binder	SPOT peptide array binding signal intensity
B1	810

biological target: ScLsb4; test: as above
Description: as §1

Binder	SPOT peptide array binding signal intensity
B1	15.5

biological target: ScMyo3; test: as above
Description: as §1

Binder	SPOT peptide array binding signal intensity
B1	9

biological target: ScMyo5; test: as above
Description: as §1

Binder	SPOT peptide array binding signal intensity
B1	11

biological target: ScNbp2; test: as above
Description: as §1

Binder	SPOT peptide array binding signal intensity
B1	76.5

biological target: ScPex13; test: as above
Description: as §1

Binder	SPOT peptide array binding signal intensity
B1	8.25

biological target: ScRvs167; test: as above
Description: as §1

Binder	SPOT peptide array binding signal intensity
B1	31.8

biological target: ScSho1; test: as above
Description: as §1

Binder	SPOT peptide array binding signal intensity
B1	688

biological target: ScSla1-D1-D2; test: as above
Description: as §1

Binder	SPOT peptide array binding signal intensity
B1	611

biological target: ScSla1-D3; test: as above
Description: as §1

Binder	SPOT peptide array binding signal intensity
B1	25

biological target: SpAbp1-D1; test: as above
Description: as §1

Binder	SPOT peptide array binding signal intensity
B1	30.5

biological target: SpBbc1; test: as above
Description: as §1

Binder	SPOT peptide array binding signal intensity
B1	18

biological target: SpBzz1-D1; test: as above
Description: as §1

Binder	SPOT peptide array binding signal intensity
B1	225

biological target: SpBzz1-D2; test: as above
Description: as §1

Binder	SPOT peptide array binding signal intensity
B1	≤ 0

biological target: SpCyk3; test: as above
Description: as §1

Binder	SPOT peptide array binding signal intensity
B1	4

biological target: SpHof1; test: as above
Description: as §1

Binder	SPOT peptide array binding signal intensity
B1	367

biological target: SpHof1-2; test: as above
Description: as §1

Binder	SPOT peptide array binding signal intensity
B1	21.5

biological target: SpHof1-3; test: as above
Description: as §1

Binder	SPOT peptide array binding signal intensity
B1	342

biological target: SpHse1; test: as above
Description: as §1

Binder	SPOT peptide array binding signal intensity
B1	108

biological target: SpLsb1; test: as above
Description: as §1

Binder	SPOT peptide array binding signal intensity
B1	1.5

biological target: SpLsb4; test: as above
Description: as §1

Binder	SPOT peptide array binding signal intensity
B1	406

biological target: SpMyo1; test: as above
Description: as §1

Binder	SPOT peptide array binding signal intensity
B1	19

biological target: SpNbp2; test: as above
Description: as §1

Binder	SPOT peptide array binding signal intensity
B1	42

biological target: SpPex13; test: as above
Description: as §1

Binder	SPOT peptide array binding signal intensity
B1	15

biological target: SpRvs167; test: as above
Description: as §1

Binder	SPOT peptide array binding signal intensity
B1	12.2

biological target: SpSla1-D1-D2; test: as above
Description: as §1

Binder	SPOT peptide array binding signal intensity
B1	≤ 0

biological target: SpSla1-D3; test: as above
Description: as §1

Binder	SPOT peptide array binding signal intensity
B1	8
